Measurements reported in PubChem BioAssay AID488847 (NMMLSC, 2010).
Hit rate of the full screen: of about 330,000 compounds, about 1,900 (0.58%) were called active. For the sample, actives were picked, then their nearest neighbours and some compounds at random. Values without a mark were called inactive.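 How the source made its calls: active means inhibition of aptamer binding above 40%, roughly 3 SD of noise, on plates passing a quality check; inactive means the rest.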

What follows are compounds tested against Beta-adrenergic receptor kinase 1 (Homo sapiens) (UniProt P25098) (assay: compounds blocking aptamer binding on GRK2 – biochemical, human GRK2, bead flow cytometry, HTS, primary screen (AID 488847;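 further: median bead fluorescence of bound FAM aptamer so fluorescent compounds give negative values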)). Details: FAM-aptamer displacement from GRK2, at 10 µM, stronger effect = higher value.
Beta-adrenergic receptor kinase 1 (Homo sapiens), sequence (P25098 whole entry, looked up): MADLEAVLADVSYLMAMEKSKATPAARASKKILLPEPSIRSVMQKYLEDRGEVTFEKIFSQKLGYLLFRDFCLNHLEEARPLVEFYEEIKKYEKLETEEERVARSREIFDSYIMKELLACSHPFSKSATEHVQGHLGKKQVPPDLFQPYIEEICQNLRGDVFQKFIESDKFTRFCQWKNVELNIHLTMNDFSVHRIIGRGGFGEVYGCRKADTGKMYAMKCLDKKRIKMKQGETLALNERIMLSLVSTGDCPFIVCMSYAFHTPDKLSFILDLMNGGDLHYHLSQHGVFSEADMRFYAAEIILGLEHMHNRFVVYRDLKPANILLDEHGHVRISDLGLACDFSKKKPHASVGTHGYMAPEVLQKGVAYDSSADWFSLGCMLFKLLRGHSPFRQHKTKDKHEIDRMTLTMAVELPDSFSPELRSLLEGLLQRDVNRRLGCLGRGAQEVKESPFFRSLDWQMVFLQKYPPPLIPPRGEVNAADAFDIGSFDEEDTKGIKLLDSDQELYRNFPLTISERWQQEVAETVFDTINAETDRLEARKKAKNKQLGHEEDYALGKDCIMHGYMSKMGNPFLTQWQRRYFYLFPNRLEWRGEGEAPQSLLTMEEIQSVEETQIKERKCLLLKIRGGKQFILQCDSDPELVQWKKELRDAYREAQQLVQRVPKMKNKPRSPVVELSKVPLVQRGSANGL
For `O=C(COC(=O)c1ccc(O)cc1O)c1ccc2c(c1)OCCO2`, the inhibition of aptamer binding was 44% (active).
`CCN1CCN(CC(=O)Nc2sc3c(c2C#N)CCC3)CC1` showed an inhibition of aptamer binding of 0%.
`COc1cc2c(-c3ccc4c(c3)OCO4)c(-c3ccsc3)oc(=O)c2cc1OC` showed an inhibition of aptamer binding of 0%.
With `CC(=O)N1CCC(C(=O)Nc2nc(-c3ccccc3)ns2)CC1` the inhibition of aptamer binding was 0%.
Work on `CC(C)CN(C(=O)COC(=O)c1ccc2ccccc2c1)c1c(N)n(Cc2ccccc2)c(=O)[nH]c1=O` yielded an inhibition of aptamer binding of 0%.
`CN(C)S(=O)(=O)c1cccc(C(=O)OCC(=O)N2CCCC2=O)c1` showed an inhibition of aptamer binding of 0%.
Compound `COc1ccc(NC(=O)Cn2ncn3c(cc4ccccc43)c2=O)c(OC)c1OC` has an inhibition of aptamer binding of 1%.
Work on `Cc1nn(Cc2ccc(Cl)c(Cl)c2)c(C)c1NC(=O)c1cc(C2CC2)on1` yielded an inhibition of aptamer binding of 0%.
With `O=[N+]([O-])c1cccc2ncccc12` the inhibition of aptamer binding was 4%.
Work on `COC(=O)N/N=C/c1ccc(-c2ccc(Cl)c(Cl)c2)o1` yielded an inhibition of aptamer binding of 0%.
With `CCOC(=O)N1CCC(NC(=O)C(C)n2c3ccccc3c3cnn(C)c(=O)c32)CC1` (stereo not drawn) the inhibition of aptamer binding was 4%.
With `CC(C)CN(C(=O)COC(=O)c1ccc(Cl)c(N)c1)c1c(N)n(Cc2ccccc2)c(=O)[nH]c1=O` the inhibition of aptamer binding was 1%.
`Cc1cc2c(cc1S(=O)(=O)CCC(=O)NCc1ccccc1)OCC(=O)N2` was tested, and the inhibition of aptamer binding was 2%.
`O=C(O)c1ccc2c(c1)C(=O)N(c1ccc(/C=C/C(=O)c3ccccc3)cc1)C2=O` was tested, and the inhibition of aptamer binding was 46% (active).
`O=C(NC1C2CC3CC(C2)CC1C3)c1ccc(N2CCNCC2)c([N+](=O)[O-])c1` (stereo not drawn) was tested, and the inhibition of aptamer binding was 98% (active).
`CCOc1cc(NC(=S)NCc2ccco2)c(OCC)cc1NC(=O)c1ccco1` showed an inhibition of aptamer binding of 0%.
With `O=C(CSc1nc2ccccc2c(=O)n1Cc1ccc(F)cc1)NCC1CCCO1` (stereo not drawn) the inhibition of aptamer binding was 0%.
Compound `O=C(N/N=C/C=C/c1ccco1)c1cccs1` has an inhibition of aptamer binding of 7%.
Compound `Cc1ccc(-c2cc(C(=O)NC3CCN(Cc4ccccc4)CC3)c3ccccc3n2)cc1` has an inhibition of aptamer binding of 0%.
`COc1ccc(Cn2c(=S)[nH]c3cc(C(=O)N4CCCCC4)ccc3c2=O)cc1` was tested, and the inhibition of aptamer binding was 2%.
Compound `COc1ccc2oc(C(=O)N(CC(C)C)C3CCS(=O)(=O)C3)c(C)c2c1` (stereo not drawn) has an inhibition of aptamer binding of 0%.
Work on `CCc1cccc(CC)c1NC(=S)NCc1ccc2[nH]c(C)cc2c1` yielded an inhibition of aptamer binding of 0%.
With `CN(Cc1ccccc1)C(=O)c1ccc(COc2ccccc2)cc1` the inhibition of aptamer binding was 0%.
`CN1CCN(c2nc3c(c(=O)[nH]c(=O)n3C)n2Cc2cccc3ccccc23)CC1` gave an inhibition of aptamer binding of 0%.
In the case of `CC1CCN(C(=S)NC2CC3CCC2C3)CC1` (stereo not drawn), the inhibition of aptamer binding is reported as 67% (active).
`O=C(COC(=O)CSc1ccccc1)Nc1ccc(F)cc1F` showed an inhibition of aptamer binding of 3%.
`CN=C(Nc1cccc(S(=O)(=O)N2CCOCC2)c1)c1ccccc1` was tested, and the inhibition of aptamer binding was 79% (active).
With `CC(Oc1ccc(F)cc1)C(=O)N1CCN(c2ncccn2)CC1` (stereo not drawn) the inhibition of aptamer binding was 6%.
With `Cc1ccc(C)c(NC(=O)C2CC(=O)N(C(C)C)C2)c1` (stereo not drawn) the inhibition of aptamer binding was 2%.
In the case of `CCN1C(=O)/C(=C\N2CCN(c3cccc(Cl)c3)CC2)SC1=S`, the inhibition of aptamer binding is reported as 3%.
With `C/C(=N\Nc1nc2ccccc2[nH]1)c1cccs1` the inhibition of aptamer binding was 100% (active).
With `CCOC(=O)c1cccc(NC(=O)c2ccc(F)cc2F)c1` the inhibition of aptamer binding was 3%.
With `Cc1ccc(S(=O)(=O)NCCSC(C)(C)C)cc1` the inhibition of aptamer binding was 1%.
